# MITF TRPM1 HTS: activators of MITF-driven TRPM1 promoter activity in SK-MEL-5 cells | activation, % at 12.5 µM | 0.75% of 300,000 active | SK-MEL-5 TRPM1-promoter luciferase, 24 h; % of positive control, neutral wells = 0;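 active means mean activation of at least 80% with every replicate also reaching 80%; inconclusive means mean reaches 80% but some replicate falls short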
# GAA850 FXN act: increases GAA850 frataxin promoter reporter activity | 0.56% of 360,000 active | activation, % at 6 µM | HEK293 lucGAA850 FXN promoter luciferase reporter, 24 h; percent of 10 µM SAHA response;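 active means activation above the average of all compounds screened plus 3 SD, cutoff fixed separately per campaign, cut at about 7.5% in these data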
# AHR activator: activators of human aryl hydrocarbon receptor; AID 2796; activation, % at 5 µM; 2.5% of 320,000 active; AHR-responsive luciferase reporter cells, luminescence; P35869; in the data active means activation above about 47%
# Target sequence (P35869 whole entry, looked up): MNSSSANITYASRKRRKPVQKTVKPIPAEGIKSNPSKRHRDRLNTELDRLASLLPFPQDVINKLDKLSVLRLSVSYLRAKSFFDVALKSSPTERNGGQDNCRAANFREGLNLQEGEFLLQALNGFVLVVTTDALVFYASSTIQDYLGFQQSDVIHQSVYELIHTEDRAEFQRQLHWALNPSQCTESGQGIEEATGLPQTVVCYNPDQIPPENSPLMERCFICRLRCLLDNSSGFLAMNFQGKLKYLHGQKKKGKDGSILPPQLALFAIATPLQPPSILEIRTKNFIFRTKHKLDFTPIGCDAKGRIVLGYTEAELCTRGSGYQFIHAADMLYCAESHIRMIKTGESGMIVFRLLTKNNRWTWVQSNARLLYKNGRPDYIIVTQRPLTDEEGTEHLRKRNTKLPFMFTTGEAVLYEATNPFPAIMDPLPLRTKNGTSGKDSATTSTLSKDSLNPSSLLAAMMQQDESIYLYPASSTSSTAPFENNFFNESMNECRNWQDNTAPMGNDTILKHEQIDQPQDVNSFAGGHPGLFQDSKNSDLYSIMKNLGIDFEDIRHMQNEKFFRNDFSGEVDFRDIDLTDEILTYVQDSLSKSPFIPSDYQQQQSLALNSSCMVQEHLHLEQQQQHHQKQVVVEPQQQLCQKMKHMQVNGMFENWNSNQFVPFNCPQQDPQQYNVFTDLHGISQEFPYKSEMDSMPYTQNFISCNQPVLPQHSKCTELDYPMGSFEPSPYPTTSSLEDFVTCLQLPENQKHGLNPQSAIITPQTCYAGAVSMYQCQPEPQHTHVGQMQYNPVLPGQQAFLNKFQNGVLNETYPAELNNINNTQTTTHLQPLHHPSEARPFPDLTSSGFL
# Wnt act: Wnt/beta-catenin pathway activation. Wnt/beta-catenin reporter cell assay, activator, plate reader. activation, % at 9.35 µM. 1.2% of 300,000 active; in the data active means activation above about 30%, passing the limit was not always enough; inconclusive means no clear call, values can overlap the other calls
# esBAF inh: blocks esBAF chromatin remodeling in mouse ES cells. 2% of 350,000 active. reporter increase, % at 12.5 µM. Bmi1-luciferase knock-in reporter, 24 h; 100% = twice the neutral-well signal; in the data active means activation above about 40%; inconclusive means no clear call, values can overlap the other calls;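 further: a rise in the Bmi1 reporter signal indicates esBAF inhibition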
# Hits are given with their value; i = inactive; ? = inconclusive; nt = no result given. Sampled rows, rich in hits. Any-hit rate of the full collection: about 4.2%.
SMILES,MITF TRPM1 HTS,GAA850 FXN act,AHR activator,Wnt act,esBAF inh
O=[N+]([O-])c1ccccc1C1Nc2cccc3cccc(c23)N1,i,i,74.8,i,i
Cc1ccc(S(=O)(=O)N(C)C[C@@H]2Oc3ccc(NS(=O)(=O)c4cccs4)cc3CC(=O)N([C@H](C)CO)C[C@H]2C)cc1,nt,nt,nt,nt,i
CCCC#Cc1ccc2c(c1)O[C@@H](CN(C)CCC)[C@@H](C)CN([C@@H](C)CO)S2(=O)=O,nt,nt,nt,nt,i
C[C@@H]1CN([C@H](C)CO)C(=O)Cc2cc(NS(=O)(=O)c3cccs3)ccc2O[C@@H]1CN(C)S(=O)(=O)c1ccccc1,nt,nt,nt,nt,i
Cn1ccs/c1=N\C(=O)Nc1ccccc1,90.6,i,i,i,55.8
COc1ccc(C=C(C(=O)O)c2ccc(OC)cc2)cc1,i,i,nt,i,52
CCC(=O)N(C)C[C@H]1Oc2cc(-c3ccccc3OC)ccc2S(=O)(=O)N([C@@H](C)CO)C[C@H]1C,nt,nt,nt,nt,i
COc1cc(-c2cc(=O)c3c(O)cc(O)cc3o2)ccc1O,nt,i,i,nt,i
CCC(=O)Nc1ccc2c(c1)C(=O)N(C)C[C@@H](OC)[C@@H](C)CN(CCc1ccccc1)[C@H](C)CO2,nt,nt,nt,nt,i
CSc1ccccc1NC(=O)c1cc2ncc(Br)cn2n1,i,i,i,35,55
C[C@@H]1CN([C@@H](C)CO)C(=O)c2cc(NC(=O)NC3CCCCC3)ccc2O[C@@H]1CN(C)Cc1ccc(-c2ccccc2)cc1,nt,nt,nt,nt,i
C[C@H](CO)N1C[C@H](C)[C@H](CN(C)CC2CC2)Oc2cc(C#Cc3ccncc3)ccc2S1(=O)=O,nt,nt,nt,nt,i
O=C(C[n+]1cccc2ccccc21)c1ccccc1,i,i,i,nt,i
CCOc1cc(C2Nc3ccccc3C(=O)N2c2ccccc2)ccc1O (configuration not stated),i,i,i,i,45
CCCC(=O)Nc1ccc2c(c1)C(=O)N(C)[C@H]1CC[C@H](CC(=O)NCCOC)O[C@@H]1CO2,nt,nt,nt,nt,i
COc1ccc2nc3ccccc3nc2c1,93,i,i,i,42
CCOC(=O)C1CCN(c2ccc(-c3cccs3)nn2)CC1,83.5,i,i,38.0,i
C[C@H]1CN([C@@H](C)CO)C(=O)c2cc(C#CC3CC3)cnc2O[C@H]1CN(C)Cc1ccccn1,nt,nt,nt,nt,i
C[C@H]1CN([C@@H](C)CO)C(=O)c2cccc(NC(=O)c3nc4ccccc4s3)c2O[C@@H]1CN(C)Cc1ccncc1,nt,nt,nt,nt,i
Cc1ccccc1NC(=O)NNC(=O)c1ccc2ccccc2c1,i,i,nt,i,i
COc1ccccc1N1C(=O)C(Cl)=C(Nc2ccccc2O)C1=O,i,i,nt,i,nt
NC1=NC(=Nc2cccc(S(N)(=O)=O)c2)c2ccccc21,i,i,i,i,i
Cc1csc(NC(=O)c2cc3ccccc3o2)n1,i,i,i,?,i
O=C(/C=C/c1ccc(Cl)c([N+](=O)[O-])c1)NCc1cccnc1,i,i,60,i,nt
C[C@@H]1CN([C@H](C)CO)C(=O)c2cc(NC(=O)Nc3ccccc3)ccc2O[C@@H](C)CCCCO[C@H]1CN(C)S(=O)(=O)c1cn(C)cn1,nt,nt,nt,nt,i
SMILES,MITF TRPM1 HTS,GAA850 FXN act,AHR activator,Wnt act,esBAF inh
COc1ccc(C)cc1NC(=O)C(OC(=O)c1cnccn1)c1ccccc1 (configuration not stated),i,i,i,i,i
Cc1ccc(CSc2nnc(-c3cccnc3)o2)cc1,nt,i,i,nt,i
COc1cccc(/C=C2\CCC(C3CCCC3)C2=O)c1OC (configuration not stated),i,i,i,i,67.4
O=C(N=Nc1c(O)[nH]c2ccc(Br)cc12)c1ccco1,nt,i,nt,36,60
CCCCN1C(=O)c2cccc3cc(O)cc(c23)C1=O,nt,i,i,61,nt
Clc1ccccc1-c1nc2ccccc2[nH]1,nt,i,i,47.7,nt
NC(=O)c1ccc(-c2noc(-c3cccc(Cl)c3)n2)cc1,125,i,i,36,i
CCNC(=O)[C@H]1[C@H](CO)[C@H]2Cn3c(ccc(C4=CCCCC4)c3=O)[C@@H]1N2Cc1ccncc1,nt,nt,nt,nt,i
Cc1ccc(NC(=O)Cc2nc(CSc3nnc(-c4ccc5c(c4)OCO5)o3)cs2)cc1,nt,i,50,i,51
O=C(O)CSCC(=O)N1N=C2/C(=C/c3ccccc3)CCCC2C1c1ccccc1 (configuration not stated),i,i,49,i,i
COc1ccc(Cl)cc1NC(=O)CN(C)C(=O)c1sccc1-c1ccccc1,i,i,55,i,i
CN(CCO)C(=O)c1ccc(-c2nn(C)c(=O)c3ccccc23)cc1,i,i,i,34,nt
O=C(Nc1ccccn1)c1nc(-c2ccccc2)n(-c2ccccc2)n1,i,i,56,nt,nt
Cc1ccc(S(=O)(=O)n2nc(-c3ccco3)nc2SCc2ccccc2)cc1,i,i,i,nt,48
CCOC(=O)c1ccc(OS(=O)(=O)c2ccccc2)c(OC)c1,?,i,i,54,nt
N=c1n(CCN2CCCCC2)c2ccccc2n1CC(O)c1ccc(Cl)c(Cl)c1 (configuration not stated),i,i,i,i,i
Cn1c(SCc2c(F)cccc2Cl)nnc1-c1cccs1,nt,i,i,nt,65.3
CC(C)NC(=O)N(C)C[C@H]1OCCCC[C@@H](C)Oc2ccc(NC(=O)Nc3ccc(F)cc3)cc2C(=O)N([C@@H](C)CO)C[C@H]1C,nt,nt,nt,nt,i
O=C(C[C@H]1CC[C@@H](NC(=O)Nc2ccc3c(c2)OCO3)[C@@H](CO)O1)NCc1ccc(F)cc1,nt,nt,nt,nt,i
